Experimental data reported in the supplement of paper PMC6555819.

The sequences below were run on VDR:RXRa (NR concentration 270 nM, RXRa partner concentration 90 nM) (assay: PBM binding z-score (relative to random genomic background probes); higher = stronger binding; sequences stand for … in GC…GCGATTGACAGCGTAGAATGAAGG).
Description: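 Protein-binding microarray (Agilent 4x180K custom design, double-stranded 60-nt probes: 5' GC cap, 34-nt variable region, 24-nt constant primer region; full probe sequence given). Purified or IVT nuclear receptor:RXRα heterodimers (3:1 NR:RXRα, mostly 270:90 nM) or homodimers were incubated for 1 h in PBS with 2% milk and no ligand, then detected with Alexa488 antibodies. Fluorescence from o1-orientation probes (~5 replicates averaged) was converted to z-scores against 500 random hg19 background probes. Variable regions are seed direct-repeat (DR0–DR5) sites, all their single-nucleotide variants and half-site ablations.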

Row | Sequence | PBM binding z-score
1 | ATCTCTCGGTAACAAGTTCAGTGAAAGAGAGGAC | 1.62
2 | AGTCGAAGTTCACTAGGTAACGTAAGATTCAGCT | 2.44
3 | CCTCGGAGGACAACAGGAGGTCAGAGTTGCCAGA | 1.97
4 | TCTTGTAGATCACGCAGGTTAAGAAAGCCTGAGT | 0.662
5 | CGAACTACGTCATTGACAGGACAGTGAATAGTAA | -0.122
6 | ACTATTAGTTGAGACGAGGGCAGCCGATAGGTTG | 0.339
7 | TCGAGTAGGTTAGTCGGGGCATTCATCCAACATA | 2.37
8 | TCTCGGCGGACACGAAGGTCAGAGCTTTCCAGAG | 0.658
9 | CCTAGTAGGCCAATCTGGGTCACTCAAGGCTTGA | 0.875
10 | ACTAGCAGGCCAAGTTTGGGTGACTCAAACAAAG | -0.388
11 | CCTGACAGGTGAGAAGGTAACTCAGCCTCGATTA | -0.0801
12 | TCATATAGGTAAAGGCGAAAGTCGAACGATATGA | 0.324
13 | TCTCGGAGGACACGAAGGTCAGAGTTTTCCAGAG | 2.41
14 | GGAACGAGGGCAAGTTCATAGCAGAGTTTGATGG | 3.9
15 | GCTCGGAAGACAAGGTCAGAGCTTTGTCCGTAGA | 0.859
16 | CCTACTGGGGCATTCAGAGGTCATTGATCATATG | 4.47
17 | CCTCTGAGGACAGAAGGTCAGAGCTGTCCGCTTT | 1.2
18 | TTACCAAGGTGAAAGGTCGCTGATGCACGCCTTG | 2.72
19 | TCATATAGGTAGAGGTGAAAGTCGAACGATATGA | 0.794
20 | ACAGACCGGTGAGTGAAGGTAACTCAGCTGGACG | -0.63

Row | Sequence | PBM binding z-score
21 | CCTACTGGGCCATTCAGAGGTCCTTGATCATATG | -0.591
22 | TAGCCTAGGACAGATCGGGCCAGTATACGCTATA | -0.85
23 | AGAATGAGGTTGCCAAAGATCAGGGAAACGCTTG | 0.143
24 | CCGACTGGGTCAGAAAGGTTACCATACCATCCGG | 4.2
25 | AGAATGAGGTTACCAAGGATCAGGGAAACGCTTG | 2.03
26 | TCGCGTAGGTTAGTCGGGGCATTCAGCCAACATA | 2.54
27 | TCTAGTTGGTCAACGGTCACACACTCGAAATGCG | 0.848
28 | GCTTCTAGGTCAACTGATGGTCAGCTAAAGCTCG | 2.06
29 | AGTCAAAGCTCATCTAGGTAACGTAAGATATGCT | -0.215
30 | CCAGACAGGTTAAAGGTAACTCAGTCTGGTACGC | 1.62
31 | GCTTTTAGTTGAAAGGGCAACCGAATGATTCTCG | 0.313
32 | CCAACTGGGGCATAAGGTTACCATAAGCCAGCCC | 0.316
33 | TCATATAGGTAAACATGTGAAAGTCCGTAAGTTA | 1.1
34 | ATCTCTAGGTAACCAAGTTCAGCGAATGCCGAAC | 4.31
35 | CTGACTGGGGCAGAAAGGTTACCATACCATCCGG | 1.36
36 | ATCTCGAGGTAACAAGTTCAGTGAAAGAGAGGAC | 2.63
37 | CAAACTAGGTCACCGGAAGGTCAAAGGCCGCATG | 5.88
38 | CAAACTGGGTCACGAAAGGTCAAAGTCGAATGAC | 6.96
39 | TCTGCTAGGTCACTTGGTCAGCTAACGAGCTGCC | 1.3
40 | CGACCTAGGTCAAGGACAGTGAATCTCCGCACGC | 1.96
